From PubChem
Sfp PPTase inh = qHTS Assay for Inhibitors of Bacillus subtilis Sfp phosphopantetheinyl transferase (PPTase) | 4'-phosphopantetheinyl transferase ffp (Bacillus subtilis), Q9F4F7 | Biochemical Sfp PPTase activity, qHTS | Potency, µM, for the others: largest response in the series, negative = inhibition, usual class: inhibitors | 3.5% of 310,000 active;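 note: the enzyme is Sfp with the accession as filed and its product quenches rhodamine fluorescence; 0% = enzyme reaction without inhibitor and -100% = no enzyme wells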
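Fluorescence-quenching assay with 15 nM Sfp, 5 uM rhodamine-CoA and 12.5 uM BHQ-2-labelled ybbR peptide in pH 7.6 Hepes/MgCl2 buffer. Enzyme was pre-incubated with compound for 15 min at room temperature. Rate was taken from the 30-min fluorescence change (525/598 nm).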
Gal4-VP16 FLuc = VP16 counterscreen qHTS for inhibitors of ROR gamma transcriptional activity; AID 2546, 2010; 3.5% of 310,000 active; Drosophila S2 Gal4-VP16 UAS-luciferase, luminescence, 20 h; Potency, µM (top dose mostly 53.6 µM), without a hit: at the top dose activity, negative = inhibition, hits mostly inhibitors;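 note: Gal4-VP16 expression switched on by copper sulfate through the metallothionein promoter; nearly all actives have a fitted effect of over 50% in size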
RORg inh = qHTS for inhibitors of ROR gamma transcriptional activity; Nuclear receptor ROR-gamma (Mus musculus), P51450; AID 2551, 2010; 5.4% of 310,000 active; Drosophila S2 Gal4-RORgamma UAS-luciferase reporter, 20 h; Potency, µM (titrated, usually from 53.6 µM), for inactives: at the top dose activity change, negative = inhibition, most hits filed as inhibitors; note: nearly all actives have a fitted effect of over 60% in size
Target sequence (P51450 whole entry, looked up, the tested form may be a part): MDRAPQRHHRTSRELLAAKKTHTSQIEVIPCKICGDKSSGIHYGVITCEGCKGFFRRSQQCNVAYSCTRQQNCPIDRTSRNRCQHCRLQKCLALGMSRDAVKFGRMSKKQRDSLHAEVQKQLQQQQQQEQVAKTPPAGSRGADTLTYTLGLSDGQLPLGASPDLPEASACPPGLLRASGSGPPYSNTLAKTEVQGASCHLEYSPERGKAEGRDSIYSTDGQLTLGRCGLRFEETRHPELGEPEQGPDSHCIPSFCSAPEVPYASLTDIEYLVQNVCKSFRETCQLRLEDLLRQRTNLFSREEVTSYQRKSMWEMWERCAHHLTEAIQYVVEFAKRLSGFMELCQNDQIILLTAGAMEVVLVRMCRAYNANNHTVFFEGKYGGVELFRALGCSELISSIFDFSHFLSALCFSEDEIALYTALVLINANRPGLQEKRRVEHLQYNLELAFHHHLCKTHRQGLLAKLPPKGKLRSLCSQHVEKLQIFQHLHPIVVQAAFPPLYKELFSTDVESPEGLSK
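A Gal4/UAS one-hybrid system in insect cells: metallothionein-promoter Gal4–ROR gamma fusion plus Photinus luciferase reporter. Copper sulfate 700 uM final, 20 hr ambient incubation, luminescent detection after 10 min with reagent.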
ALDH1A1 inh = qHTS Assay for Inhibitors of Aldehyde Dehydrogenase 1 (ALDH1A1) | 7.3% of 220,000 active | Purified ALDH1A1, NADH fluorescence, propionaldehyde substrate | Potency, µM (titrated, usually from 75.3 µM), inactives show at the highest dose activity, negative = inhibition, actives largely listed as inhibitors; active = well fitted inhibition curve with a large enough effect, not every such curve was filed as active; inconclusive = small, poorly fitted or top-dose-only effect, or another doubt; inactive = no such curve, though single readings can be large or run the other way;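 note: plate controls were no enzyme wells and a reference inhibitor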
PLK1 PBD inh = qHTS for Inhibitors of PLK1-PDB (polo-like kinase 1 - polo-box domain): Primary Screen | Plk1 PBD binding of FITC phosphopeptide, fluorescence polarization | 2.8% of 360,000 active | Potency, µM, inactives show max response, negative = inhibition, hits mostly inhibitors; note: series mostly up to about 57 µM; nearly all actives have a fitted effect of over 65% in size
* = called active by the depositor; ? = inconclusive; nt = not tested or not shown; [ ] = remark or other dose. Sampled rows, rich in hits. Any-hit rate of the full collection: about 12%. Unless noted, calls come from the whole dose curve; as a rule, active = well fitted curve in the direction sought with a large enough effect; inconclusive = small, poorly fitted or top-dose-only effect, or another doubt; inactive = no such curve, though single readings can be large; an effect the other way counts as inactive or inconclusive. Unless noted, % is set by controls: 0 for no effect and ±100 for the full control effect; potency is the fitted concentration of half-maximal effect.

SMILES	Sfp PPTase inh	Gal4-VP16 FLuc	RORg inh	ALDH1A1 inh	PLK1 PBD inh
CC(C)C[C@H](NC(=O)[C@@H]1CCC(=O)N1)C(=O)N[C@@H](Cc1ccc(O)cc1)C(=O)N[C@@H](CCC(=O)O)C(=O)N[C@@H](CC(N)=O)C(=O)N[C@@H](CCCCN)C(=O)N1CCC[C@H]1C(=O)N[C@@H](CCCN=C(N)N)C(=O)N[C@@H](CCCN=C(N)N)C(=O)N1CCC[C@H]1C(=O)N[C@@H](Cc1ccc(O)cc1)C(=O)O	14.8%	-1.1%	7.1%	nt	nt
NCCCCCc1nnc(SCc2ccc(Cl)cc2Cl)o1	7.1%	5.62µM*	8.91µM*	8.9%	-10.0%
O=C(CSc1nc2nc(-c3cccs3)cc(C(F)(F)F)c2c(=O)[nH]1)Nc1c(F)c(F)c(F)c(F)c1F	12.3%	8.9%	25.3%	?	33.6µM*
Nc1nc2ccccc2n1/N=C/c1cccnc1	nt	nt	nt	nt	1.8%
CCOc1cc(NC(=S)NCC2CCCO2)c(OCC)cc1NC(=O)c1ccccc1C (centres undefined)	23.2%	?	10µM*	-2.5%	-0.5%
CO[C@H]1COC(=O)C/C=C\[C@H](C)[C@@H](OC)COC(=O)[C@@H](C)COC(=O)C/C=C\[C@@H]1C	30.9%	-1.3%[10 µM]	20.9%[10 µM]	-5.6%[13.5 µM]	nt
Cc1ccnc(N=Cc2nc(-c3ccccc3Br)oc2O)c1	-13.3%	-6.9%	16.5%	3.98µM*	-2.8%
N#Cc1c(-c2ccco2)nc(SCc2ccc(F)cc2)[nH]c1=O	10.0%	15.7%	10.8%	0.3%	23.8µM*
COc1ccc(-n2c(COc3ccc(C)cc3)n[nH]c2=S)cc1	-10.2%	7.08µM*	5.62µM*	nt	-0.9%
CCS(=O)(=O)c1nc(S(=O)(=O)c2ccc(Cl)cc2)c(NCc2ccccn2)s1	-1.7%	-6.1%	5.2%	12.6µM*	1.1%
O=C(COc1ccc2ccccc2c1)Nc1cccc(C(=O)Nc2ccccc2C(=O)O)c1	6.8%	-7.5%	27.5%	14.1µM*	23.8µM*
COc1cc2c(cc1OC)C1O[C@](c3ccsc3)(C2)Oc2c1c(=O)oc1ccc(F)cc21	-16.3%	-22.7%[10 µM]	29.7%[10 µM]	nt	nt
Cc1cc(C(=O)COC(=O)Cc2n[nH]c(=O)c3ccccc23)c(C)n1-c1cccc(C(F)(F)F)c1	-0.8%	?	?	7.94µM*	-12.4%
CCOC(=O)c1ccccc1NC(=O)COC(=O)Cc1ccccc1F	nt	nt	nt	nt	-1.8%
Cc1nc(NC(=O)CSc2nnc(Cn3nnc4ccccc43)n2C)sc1C	10.2%	-1.0%	35.1%	6.0%	-14.5%
CC(=O)NC(c1cccc(F)c1)c1nc(-c2ccoc2)cs1 (centres undefined)	nt	nt	nt	nt	-1.5%
CNC[C@H]1OCc2ccccc2-c2ccccc2C(=O)N([C@@H](C)CO)C[C@H]1C	nt	nt	nt	nt	-4.3%
CC(C)c1cccc(C(C)C)c1NC(=O)CNCC(O)c1ccccc1 (centres undefined)	-13.1%	6.3%	15.1%	nt	4.4%
Cc1cccc(C(=O)CC(=O)c2cc(Cl)ccc2O)c1	17.8%	?	?	0.6%	-25.1%
O=S(=O)(Nc1c(S(=O)(=O)c2ccccc2)c2nc3ccccc3nc2n1C1CCCCC1)c1ccccc1	-25.7%	-19.1%	-7.7%[10 µM]	?	4.23µM*
O=C(N/N=C\C=C\c1ccc([N+](=O)[O-])o1)c1cccs1	-10.6%	11.2µM*	7.94µM*	nt	1.3%
COc1ccc(C2CC(=O)C(C=NCCCN3CCOCC3)=C(O)C2)cc1 (centres undefined)	-0.4%	nt	-3.8%[0.365 µM]	-13.7%	-0.2%
N#Cc1ccccc1S(=O)(=O)N1CCN(C(=O)CN(Cc2ccco2)Cc2cccs2)CC1	nt	nt	nt	nt	-11.5%
O=C(COC(=O)c1ccccc1NC(=O)c1ccccc1)c1cccc([N+](=O)[O-])c1	-0.3%	?	7.7%	-8.3%	3.4%
Cc1cccc(C)c1NCc1n[nH]c(=S)n1-c1ccccc1	79.4µM*	?	2µM*	8.7%	-14.1%
Cc1c(C(=O)NCc2cccc(C(F)(F)F)c2)sc(=O)n1Cc1cccc(F)c1	nt	nt	nt	nt	-13.2%
Cc1ccccc1-n1c(Cn2c(=O)sc3ccccc32)nnc1SCC(=O)NCC1CCCO1 (centres undefined)	12.8%	-7.8%	16.2%	-10.3%	21.2µM*
COc1ccc(-c2ccccc2)cc1NC(=O)C1(C)CCN1C(=O)C(C)C (centres undefined)	nt	nt	nt	nt	-6.6%
COc1ccc(C(=O)COC(=O)C(CCCCN2C(=O)C3C4C=CC(C4)C3C2=O)N2C(=O)C3C4C=CC(C4)C3C2=O)cc1 (centres undefined)	-0.7%	1.9%	?	10µM*	?
CC(=O)Nc1ccc(C(=O)N2CCOCC2c2cc(C(=O)NCc3ccccc3)no2)cc1 (centres undefined)	nt	nt	nt	nt	1.3%
